Results filed as inconclusive are left out. Values without a mark were called inactive. Active and inactive are the calls of the source. Calls come from the whole dose curve; as a rule, active = well fitted curve in the direction sought with a large enough effect; inconclusive = small, poorly fitted or top-dose-only effect, or another doubt; inactive = no such curve, though single readings can be large; an effect the other way counts as inactive or inconclusive.
Target: Ubiquitin carboxyl-terminal hydrolase 1 (Homo sapiens) (UniProt O94782)
Sequence (O94782 whole entry, looked up): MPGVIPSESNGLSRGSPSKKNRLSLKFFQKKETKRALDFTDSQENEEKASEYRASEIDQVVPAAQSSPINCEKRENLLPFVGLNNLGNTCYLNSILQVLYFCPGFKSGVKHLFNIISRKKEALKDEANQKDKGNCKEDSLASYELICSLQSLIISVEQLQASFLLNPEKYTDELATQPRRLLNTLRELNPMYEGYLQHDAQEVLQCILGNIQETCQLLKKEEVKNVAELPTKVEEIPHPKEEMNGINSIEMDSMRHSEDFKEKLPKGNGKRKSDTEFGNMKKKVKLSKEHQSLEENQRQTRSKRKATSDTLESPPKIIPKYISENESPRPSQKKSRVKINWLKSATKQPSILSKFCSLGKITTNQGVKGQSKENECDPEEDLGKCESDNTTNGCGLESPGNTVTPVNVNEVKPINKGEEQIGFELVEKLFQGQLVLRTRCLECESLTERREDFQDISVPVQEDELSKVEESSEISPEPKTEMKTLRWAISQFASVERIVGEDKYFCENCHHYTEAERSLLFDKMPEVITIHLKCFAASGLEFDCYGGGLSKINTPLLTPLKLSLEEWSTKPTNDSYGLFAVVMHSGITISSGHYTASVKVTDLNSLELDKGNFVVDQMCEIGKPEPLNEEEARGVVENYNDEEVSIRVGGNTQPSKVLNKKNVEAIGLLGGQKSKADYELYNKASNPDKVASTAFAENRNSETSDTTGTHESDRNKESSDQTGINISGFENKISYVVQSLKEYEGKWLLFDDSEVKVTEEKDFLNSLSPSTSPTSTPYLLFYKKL
Assay: Inhibitors of USP1/UAF1: Pilot qHTS (AID 504865);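 note: rhodamine fluorescence freed from ubiquitin-rhodamine substrate followed over time; top concentration of the series differs between compounds; nearly all actives have a fitted effect of over 35% in size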
Conditions: purified USP1/UAF1, Ub-rhodamine cleavage fluorescence; series mostly up to 114 µM; activity change, negative = inhibition: at the top concentration
In short: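 Enzyme-free wells gave the negative control, while test wells held 1nM USP1/UAF1 preincubated with compound for 15 min at room temperature. Ub-Rho at 150nM final started the reaction, and fluorescence at 480/540 nm was recorded kinetically.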
% is set by controls: 0 for no effect and ±100 for the full control effect.

| Compound | Potency |
| --- | --- |
| O=C(O)c1nn(Cc2ccc(Cl)cc2Cl)c2ccccc12 | inactive |
| NC(=O)CN1CCCC1=O | inactive |
| COc1ccc(C(=O)N2CCCC2=O)cc1 | inactive |
| COC(=O)C1=CCCN(C)C1 | inactive |

System: not listed separately
Assay: qHTS for Inhibitors of ATXN expression: Validation of Cytotoxic Assay (AID 588349)
Conditions: cytotoxicity counter-screen for ATXN expression inhibitors, cell viability; series mostly up to 57.1 µM; activity change, negative = cytotoxicity: at the top concentration
In short: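 Cytotoxicity counter-screen: HEK293 cells exposed to compound titrations, 72 hr, 37 degrees C. Read-out is intracellular ATP (CellTiter Glo luminescence) as a viability measure.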

| Compound | activity change, negative = cytotoxicity |
| --- | --- |
| O=C(O)c1nn(Cc2ccc(Cl)cc2Cl)c2ccccc12 | 16.1% |
| NC(=O)CN1CCCC1=O | -8.9% |
| COc1ccc(C(=O)N2CCCC2=O)cc1 | -10.2% |
| COC(=O)C1=CCCN(C)C1 | -13.9% |

System: not listed separately
Assay: qHTS for Inhibitors of ATXN expression: Validation (AID 588378); note: nearly all actives have a fitted effect of over 75% in size
Conditions: cell-based ATXN2 expression reporter assay, luminescence; series mostly up to 57.1 µM; activity change, negative = inhibition: at the top concentration
In short: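 After a 2 h attachment and 24 h compound incubation, HEK293-ATXN2-FFLuc wells are read for fluorescence at 405 nm excitation/525 nm emission as a viability measure, then for Bright-Glo luminescence reflecting ATXN2 expression.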

| Compound | activity change, negative = inhibition |
| --- | --- |
| O=C(O)c1nn(Cc2ccc(Cl)cc2Cl)c2ccccc12 | -15.1% |
| NC(=O)CN1CCCC1=O | -6.81% |
| COc1ccc(C(=O)N2CCCC2=O)cc1 | -2.92% |
| COC(=O)C1=CCCN(C)C1 | 25.8% |

From PubChem BioAssay (NCATS)
